According to PubChem BioAssay (NCI):
Where “and” joins values, the source holds several entries; their conditions need not be identical. Equal values may be shown once. Compounds without any hit were thinned out: in the full panel of roughly 83,000, 20% have a hit.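 Single-dose data. Exposure time 48 hours. Values below 10 considered active.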 Calls of active or inactive are those of the source.

What was measured:
Assay in all cases: NCI-60 one-dose screen, 48 h (100 = growth as untreated, 0 = no growth, -100 = all killed)
[1] = tested on: NCI-H23 lung
[2] = tested on: NCI-H226 lung
[3] = tested on: NCI-H322M lung
[4] = tested on: HOP-62 NSCLC
[5] = tested on: NCI-H460 lung
[6] = tested on: HOP-92 NSCLC
[7] = tested on: NCI-H522 lung
[8] = tested on: A549/ATCC NSCLC
[9] = tested on: 786-0 renal
[10] = tested on: COLO 205 colon
[11] = tested on: DU-145 prostate
[12] = tested on: K-562 leukemia
[13] = tested on: MALME-3M melanoma
[14] = tested on: MDA-MB-231 breast
[15] = tested on: RXF 393 renal
[16] = tested on: SF-268 CNS
[17] = tested on: SF-295 CNS
[18] = tested on: SF-539 CNS
[19] = tested on: UACC-257 melanoma
[20] = tested on: M14 melanoma; conditions: 10 µM unless noted

Measured: growth

C/C(=C(\c1ccc(OCCN2CCOCC2)cc1)c1ccc(OC(=O)Cc2ccccc2)cc1)c1ccc(Cl)cc1
active: [12]; 10 µM unless noted 7.15%
inactive: [1]; 10 µM unless noted 86% | [2]; 10 µM unless noted 103% | [3]; 10 µM unless noted 90.6% | [4]; 10 µM unless noted 98.9% | [5]; 10 µM unless noted 97.6% | [6]; 10 µM unless noted 70% | [7]; 10 µM unless noted 72.9% | [8]; 10 µM unless noted 90.4% | [9]; 10 µM unless noted 77.7% | [10]; 10 µM unless noted 106% | [11]; 10 µM unless noted 97.8% | [13]; 10 µM unless noted 104% | [14]; 10 µM unless noted 96.8% | [15]; 10 µM unless noted 89.6% | [16]; 10 µM unless noted 90.1% | [17]; 10 µM unless noted 98.9% | [18]; 10 µM unless noted 98.2% | [19]; 10 µM unless noted 87.5% | [20] 85.1%

O=C(O)CCCc1ccc(N(CCCl)CCCl)cc1
active: [7]; 75 µM 0.62% | [9]; 75 µM 9.49% | [11]; 75 µM -5.07% | [18]; 75 µM -40.7%
inactive: [1]; 10 µM 102% and 79.4% | [1]; 75 µM 23.1% | [2]; 10 µM 78.7% and 88.2% | [2]; 75 µM 61.2% | [3]; 10 µM 98.7% and 112% | [3]; 75 µM 91.9% | [4]; 10 µM 90.1% and 91.6% | [4]; 75 µM 35% | [5]; 10 µM 86.6% and 54.5% | [5]; 75 µM 21% | [6]; 10 µM 95.3% and 40.2% | [6]; 75 µM 14.6% | [7]; 10 µM 87.2% and 59.6% | [8]; 10 µM 89.2% | [8]; 75 µM 46.1% | [9]; 10 µM 98.4% and 86.1% | [10]; 10 µM 104% and 105% | [10]; 75 µM 66.2% | [11]; 10 µM 111% and 98.7% | [12]; 10 µM 103% and 58.3% | [12]; 75 µM 31.8% | [13]; 10 µM 98.7% and 88.9% | [13]; 75 µM 43% | [14]; 10 µM 99.4% and 104% | [14]; 75 µM 93.5% | [15]; 10 µM 106% and 87.8% | [15]; 75 µM 12% | [16]; 10 µM 87.6% and 69.9% | [16]; 75 µM 34% | [17]; 10 µM 100% and 78.8% | [17]; 75 µM 13.4% | [18]; 10 µM 87.8% and 72.3% | [19]; 10 µM 104% and 73.4% | [19]; 75 µM 28.9% | [20] 93.3% and 97.1%

CC1OC(=O)C(C(C)C)NC(=O)C(C(C)C)OC(=O)C(C(C)C)NC(=O)C(C)OC(=O)C(C(C)C)NC(=O)C(C(C)C)OC(=O)C(C(C)C)NC(=O)C(C)OC(=O)C(C(C)C)NC(=O)C(C(C)C)OC(=O)C(C(C)C)NC1=O (stereo not given)
active: [1]; 10 µM unless noted -2.18% | [2]; 10 µM unless noted 0.0533% | [3]; 10 µM unless noted -3.44% | [4]; 10 µM unless noted -50% | [5]; 10 µM unless noted -11.9% | [6]; 10 µM unless noted -38.8% | [7]; 10 µM unless noted -21.2% | [8]; 10 µM unless noted -41.2% | [9]; 10 µM unless noted -6.45% | [10]; 10 µM unless noted -81% | [11]; 10 µM unless noted -60.2% | [12]; 10 µM unless noted -38.2% | [13]; 10 µM unless noted 9.37% | [14]; 10 µM unless noted -67.9% | [15]; 10 µM unless noted -63.1% | [16]; 10 µM unless noted 5.42% | [17]; 10 µM unless noted -27.1% | [18]; 10 µM unless noted -91.4% | [19]; 10 µM unless noted -53.5%

O=[N+]([O-])c1cc(Cl)c(Cl)cc1Cl
inactive: [1]; 10 µM unless noted 105% and 107% | [2]; 10 µM unless noted 114% and 108% | [3]; 10 µM unless noted 116% and 123% | [4]; 10 µM unless noted 112% and 107% | [5]; 10 µM unless noted 110% and 108% | [6]; 10 µM unless noted 110% | [7]; 10 µM unless noted 134% and 110% | [8]; 10 µM unless noted 88.7% and 111% | [9]; 10 µM unless noted 111% and 112% | [10]; 10 µM unless noted 117% and 106% | [11]; 10 µM unless noted 111% and 121% | [12]; 10 µM unless noted 114% and 110% | [13]; 10 µM unless noted 115% and 126% | [14]; 10 µM unless noted 99.7% and 124% | [15]; 10 µM unless noted 142% and 111% | [16]; 10 µM unless noted 105% and 114% | [17]; 10 µM unless noted 97.8% and 112% | [18]; 10 µM unless noted 82.4% and 102% | [19]; 10 µM unless noted 80.1% and 111%

C#Cc1cccc(Nc2nc(Cl)nc3cc(NC(=O)CF)ccc23)c1
inactive: [1]; 10 µM unless noted 80.2% | [2]; 10 µM unless noted 86.6% | [3]; 10 µM unless noted 80% | [4]; 10 µM unless noted 70% | [5]; 10 µM unless noted 29.4% | [6]; 10 µM unless noted 91.1% | [7]; 10 µM unless noted 28.9% | [8]; 10 µM unless noted 55.4% | [9]; 10 µM unless noted 92.9% | [10]; 10 µM unless noted 41.8% | [11]; 10 µM unless noted 98.1% | [12]; 10 µM unless noted 28% | [13]; 10 µM unless noted 70.5% | [14]; 10 µM unless noted 64.5% | [15]; 10 µM unless noted 100% | [16]; 10 µM unless noted 87.8% | [17]; 10 µM unless noted 71.9% | [18]; 10 µM unless noted 89.1% | [19]; 10 µM unless noted 88.7%

C=CC[PH+](c1ccccc1)c1ccccc1.C=CC[PH+](c1ccccc1)c1ccccc1.[Pt+2].[S-]c1nc2ccccc2[nH]1.[S-]c1nc2ccccc2[nH]1
inactive: [11]; 10 µM unless noted 15.1%
active: [1]; 10 µM unless noted -12.4% | [2]; 10 µM unless noted -20.6% | [3]; 10 µM unless noted 6.44% | [4]; 10 µM unless noted -0.445% | [5]; 10 µM unless noted -6.83% | [6]; 10 µM unless noted -44.3% | [7]; 10 µM unless noted -44.2% | [8]; 10 µM unless noted -3.29% | [9]; 10 µM unless noted -4.36% | [10]; 10 µM unless noted -36.7% | [12]; 10 µM unless noted 4.86% | [13]; 10 µM unless noted -72.8% | [14]; 10 µM unless noted -44.3% | [15]; 10 µM unless noted -0.0777% | [16]; 10 µM unless noted 1.83% | [17]; 10 µM unless noted -9.49% | [18]; 10 µM unless noted -28.6% | [19]; 10 µM unless noted -25.7%
